Experimental findings from PubChem BioAssay are described below.

The test system of test [1] is XIP peptide (Xip251-270) binding. Briefly: XIP fragment 251-270 binding compounds – biochemical, small-molecule microarray, fluorescence 635/667 nm, 0.1 µg/mL protein, primary screen (AID 1182). Conditions: fluorescent protein binding, 635 nm, higher = more signal, called active from +8 up or from −8 down.
The test system of the next test is XIP peptide (Xip251-270). Briefly: compounds binding XIP fragment 251-270 – biochemical, small-molecule microarray, fluorescence 635/667 nm, 0.5 µg/mL protein, primary screen (AID 1183). Conditions: fluorescence 635 nm, higher = more signal.
A short description of test [2]: blood-stage malaria parasite viability loss – strain 3D7, DAPI fluorescence, 100 nL, primary screen (AID 1184).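 Note: parasites grown inside human red blood cells in medium with human serum.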 Conditions: P. falciparum 3D7 growth, 3 d, higher = more signal.
The target of test [3] is Homeobox protein Hox-A13 (Mus musculus) (UniProt Q62424). Briefly: disruptors of Hoxa13 oligonucleotide interaction – biochemical, fluorescence polarization, labeled oligonucleotide, primary screen (AID 1185). Conditions: Hoxa13:DNA binding, 15 min, higher = more signal, called active from +8 up or from −8 down. Background: Polarisation of emitted light reports the rotation of a fluorescent probe.

Test [4] is described as follows: blockers of DNA damage checkpoint Chk1 activation – imaging, HeLa, hydroxyurea, phospho-Chk1 antibody, percent positive cells, primary screen (AID 1186). Conditions: hydroxyurea-induced phospho-Chk1 immunofluorescence imaging, higher = more signal.
A short description of test [5]: blockers of DNA damage checkpoint Chk1 activation – imaging, HeLa, hydroxyurea, phospho-Chk1 nuclear intensity, primary screen (AID 1187). Conditions: hydroxyurea-induced phospho-Chk1 immunofluorescence imaging, higher = more signal.

The source made the active and inactive calls. Unless noted, the rule behind the calls is not given here.

Homeobox protein Hox-A13 (Mus musculus), sequence (Q62424 whole entry, looked up): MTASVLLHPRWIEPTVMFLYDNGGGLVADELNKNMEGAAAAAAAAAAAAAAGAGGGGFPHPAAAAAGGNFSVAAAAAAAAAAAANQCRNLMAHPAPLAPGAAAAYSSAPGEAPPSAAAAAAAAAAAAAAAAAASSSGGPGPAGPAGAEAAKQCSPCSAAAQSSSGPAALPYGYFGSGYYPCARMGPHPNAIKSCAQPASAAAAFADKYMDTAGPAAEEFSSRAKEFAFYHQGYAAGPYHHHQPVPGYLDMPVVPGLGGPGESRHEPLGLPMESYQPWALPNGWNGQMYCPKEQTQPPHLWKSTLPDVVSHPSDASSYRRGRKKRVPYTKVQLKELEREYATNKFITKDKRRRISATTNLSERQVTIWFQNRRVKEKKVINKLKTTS

For `CN(C)CCCNC(=O)[C@@]1(c2ccc([N+](=O)[O-])cc2)CC(=O)N(CC23CC4CC(CC(C4)C2)C3)[C@@H]1c1ccc(CO)cc1`, the composite z-score is 1.13 (inactive) in test [1] and 0.843 with XIP peptide (Xip251-270). Moreover, the z-score was -2.4 in test [2], 7.52 (inactive) in test [3], -0.451 (inactive) in test [4] and -0.75 (inactive) in test [5].
Turning to `Cc1ccc(F)cc1S(=O)(=O)N[C@@H]1CCN(Cc2ccc(OC(C)C)cc2)C1`, the composite z-score in test [1] was -0.46 (inactive); in the test on XIP peptide (Xip251-270), -0.701. Also, the z-score in test [2] was -0.85; in test [3], -5.27 (inactive); in test [4], 0.239 (inactive); in test [5] it was 1.54 (inactive).
As to `COc1ccc(C(O)C2C=CC3C(=O)N(Cc4ccccc4)C(=O)C3N2n2cnnc2)c2ccccc12` (stereo not drawn), the composite z-score in test [1] is 1.09 (inactive); in the test with XIP peptide (Xip251-270), 0.537. Moreover, the z-score in test [2] was -1.05; in test [3], -1.49 (inactive); in test [4] it was -0.525 (inactive); in test [5] it was -0.966 (inactive).
In the case of `CN1C(=O)C2C(C1=O)C1C=C(c3ccc(CO)cc3)C2C(c2cccs2)N1Cc1cccc(OC(F)(F)F)c1` (stereo not drawn), the composite z-score in test [1] was 0.94 (inactive); in the test on XIP peptide (Xip251-270), 0.591. The z-score in test [2] was -3.19; in test [3], -8.09 (active); in test [4], -0.384 (inactive); in test [5], -0.0226 (inactive).
As to `COC(=O)[C@@]1(Cc2ccc(F)cc2)[C@H]2c3cc(C(=O)N4CCCC4)n(CCF)c3C[C@H]2CN1C(=O)c1ccccc1`, the composite z-score in test [1] is 2.43 (inactive); in the test with XIP peptide (Xip251-270), -0.352. Also, the z-score in test [2] was -0.815; in test [3], -4.62 (inactive); in test [4], -0.323 (inactive); in test [5], -0.593 (inactive).
On to `NCCCCCCNC(=O)[C@H]1C[C@H]2C(=O)N[C@@H](Cc3ccccc3)C(=O)N2[C@H]1c1ccc(O)cc1`, for which the composite z-score in test [1] is -0.342 (inactive); with XIP peptide (Xip251-270) it was 0.623. For the same compound, the z-score in test [2] is 0.171; in test [3], -3.5 (inactive); in test [4] it was -0.174 (inactive); in test [5], 0.592 (inactive).
Regarding `COc1ccc([Si](C)(C)[C@@H]2[C@@H](CCO)O[C@]3(C(=O)N(Cc4cccc(N5C(=O)c6ccccc6Oc6ccccc65)c4)c4ccccc43)[C@H]2C)cc1`, the values for the composite z-score (in test [1]; in the test with XIP peptide (Xip251-270)) were 0.872 (inactive) and 0.41, respectively. The z-score in test [2] was -2.47; in test [3], -1.49 (inactive); in test [4], -0.665 (inactive); in test [5], -0.278 (inactive).
As to `CC=CC(O)C1C=CC2C(=O)N(C)C(=O)C2N1N1CCCCC1` (stereo not drawn), the composite z-score is 0.102 (inactive) in test [1] and 0.759 with XIP peptide (Xip251-270). The z-score in test [2] is 0.884; in test [3], -7.38 (inactive); in test [4], 0.436 (inactive); in test [5] it was -0.297 (inactive).
In the case of `COC1(C)CN(Cc2ccccc2Br)[C@H](/C=C/c2ccccc2)[C@H](Cc2ccccc2)O1` (stereo partly drawn), the figures for the composite z-score (in test [1]; in the test with XIP peptide (Xip251-270)) were -0.181 (inactive) and -0.13, respectively. Moreover, the z-score in test [2] is 0.502; in test [3], 0.471 (inactive); in test [4], -1.6 (inactive); in test [5] it was -2.34 (inactive).
For `CC(=O)n1cc(C(O)C2C=CC3C(=O)N(c4ccccc4)C(=O)C3N2Nc2ccccc2)c2ccccc21` (stereo not drawn), the composite z-score was 0.853 (inactive) in test [1] and -0.515 in the test with XIP peptide (Xip251-270). Moreover, the z-score in test [2] was -0.4; in test [3], -3.42 (inactive); in test [4], 0.863 (inactive); in test [5], 0.355 (inactive).
As to `COc1ccccc1CN1C(=O)c2ccccc2[C@](Cc2ccccc2I)(C(=O)NC(C)C)[C@@H]1c1ccc(CO)cc1`, the composite z-score in test [1] was 0.265 (inactive); in the test on XIP peptide (Xip251-270), 0.585. Further, the z-score is -1.95 in test [2], -3.59 (inactive) in test [3], -0.316 (inactive) in test [4] and -0.471 (inactive) in test [5].
Regarding `C[C@]1(C(=O)NCCN2CCOCC2)c2ccccc2C(=O)N(Cc2ccc(OC(F)(F)F)cc2)[C@H]1c1ccc(CO)cc1`, the composite z-score is -0.0513 (inactive) in test [1] and 0.466 with XIP peptide (Xip251-270). For the same compound, the z-score in test [2] is -1.08; in test [3], -4.78 (inactive); in test [4] it was -0.198 (inactive); in test [5] it was -0.0723 (inactive).
For `O=C1O[C@@H](c2ccccc2)[C@@H](c2ccccc2)N2[C@@H](c3ccc(O)cc3)[C@]3(C(=O)Nc4ccc(C#CCCO)cc43)[C@@H](C(=O)NC[C@H](O)c3ccccc3)[C@H]12`, the results for the composite z-score (in test [1]; in the test with XIP peptide (Xip251-270)) were 0.437 (inactive) and 0.478, respectively. Besides, the z-score in test [2] was -0.656; in test [3] it was -5 (inactive); in test [4] it was -0.101 (inactive); in test [5], -0.46 (inactive).
